Screening data deposited in PubChem BioAssay by National Center for Advancing Translational Sciences (NCATS).
GLP-1R inv ag = qHTS of GLP-1 Receptor Inverse Agonists (Inhibition Mode). HEK293 GLP-1R CRE-luciferase, luminescence, 24 h; GLP-1R form is constitutively active. Potency, µM (titrated, usually from 38.3 µM), for inactives: at the top dose activity change, negative = inhibition, actives largely listed as inhibitors. 410,000 tested, 1.6% active. AID 624417, 2012; also: % is scaled to controls: 0 for no effect and ±100 for the full control effect; nearly all actives have a fitted effect of over 55% in size
Target sequence (P43220 whole entry, looked up): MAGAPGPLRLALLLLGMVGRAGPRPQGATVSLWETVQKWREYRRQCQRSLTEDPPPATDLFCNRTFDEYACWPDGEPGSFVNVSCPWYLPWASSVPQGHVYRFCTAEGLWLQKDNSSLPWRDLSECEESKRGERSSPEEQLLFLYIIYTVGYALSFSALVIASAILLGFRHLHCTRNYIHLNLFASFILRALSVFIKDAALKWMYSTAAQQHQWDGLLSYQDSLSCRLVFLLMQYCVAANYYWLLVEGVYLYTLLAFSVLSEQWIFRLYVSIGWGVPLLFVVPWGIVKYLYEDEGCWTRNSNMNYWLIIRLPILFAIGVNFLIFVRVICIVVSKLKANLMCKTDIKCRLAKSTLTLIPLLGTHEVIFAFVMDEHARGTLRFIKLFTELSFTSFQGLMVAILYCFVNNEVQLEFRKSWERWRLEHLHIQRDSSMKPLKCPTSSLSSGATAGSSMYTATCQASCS
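Assay principle: reduced luminescence from a cAMP-responsive reporter in HEK293 cells co-expressing a constitutively active GLP-1R. Conditions: 24 hr compound incubation, 37 deg C, 5% CO2.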
PTHR1 agonist = qHTS for PTHR1 Agonists: Primary Screen | Parathyroid hormone/parathyroid hormone-related peptide receptor (Homo sapiens), Q03431 | HEK293 GP2 PTHR1 cells, GloSensor cAMP luminescence, 1 h | Potency, µM (titrated, usually from 115 µM), without a hit: at the highest dose activation, actives largely listed as activators | 410,000 tested, 0.075% active; also: nearly all actives have a fitted effect of over 55% in size
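HEK-293-derived GP2 cells expressing PTHR1 and a GloSensor cAMP reporter, 3,000/well, plated overnight, given luciferin plus IBMX (each 0.5 mM as added) for 1 h at 37 °C, then compound for 1 h at 37 °C. Luminescence was read after 15 min at room temperature.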
GLP-1R agonist = qHTS of GLP-1 Receptor Agonists; Glucagon-like peptide 1 receptor (Homo sapiens), P43220; HEK293 GLP-1R CRE-luciferase, luminescence, 4-6 h; cells express a hypersensitive GLP-1R form; Potency, µM (highest dose often 45.6 µM), for the others: top-dose activation, usual class: activators; 380,000 tested, 0.007% active; AID 624172, 2012; also: % of control where 0% means no effect
HEK293 tox = qHTS of GLP-1 Receptor Inverse Agonists: Cytotox Screen. HEK293 cAMP-luciferase reporter cells, luminescence, 24 h. Potency, µM (series often up to 38.3 µM), for inactives: top-dose activity change, negative = inhibition, actives largely listed as inhibitors. 410,000 tested, 0.13% active;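 also: loss of luciferase light is scored as toxicity; % is scaled to controls: 0 for no effect and ±100 for the full control effect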
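A 23 nL compound transfer followed 12 hours of cell culture at 37 deg C; exposure then lasted 24 hr. Luciferase assay detection reagent was dispensed and plates read for luminescence after a 12 min room-temperature wait.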
Starred values were filed as active, the others as inactive; i = inactive; u = inconclusive; x = no result shown; [ ] = dose if it differs, or a comment. The list is not random: actives were taken first. Their share in the collection is about 1.7%. Calls follow the shape of the dose curve; as a rule, active = well fitted curve in the direction sought with a large enough effect; inconclusive = small, poorly fitted or top-dose-only effect, or another doubt; inactive = no such curve, though single readings can be large; an effect the other way counts as inactive or inconclusive. Potency is read from the fitted curve at half-maximal effect.

SMILES	GLP-1R inv ag	PTHR1 agonist	GLP-1R agonist	HEK293 tox
COc1cccc(OC)c1C(=O)NC(C)C12CC3CC(CC(C3)C1)C2 (stereo not given)	8.91µM*	i	-5.0%	2.9%
COc1ccc(C(c2nnnn2C2CCCC2)N2CCC(C)CC2)c(OC)c1 (stereo not given)	10µM*	-29.0%	5.8%	-7.5%
Cc1ccccc1C(=O)Nc1nnc(S(=O)(=O)N2c3ccccc3CC2C)s1 (stereo not given)	11.2µM*	-85.2%	x	-2.5%
COc1ccc2cc(Br)ccc2c1CC(=O)NC(C)(C)C	12.6µM*	i	1.7%	3.1%
O=C(NCCN1C(=O)S/C(=C\c2ccccc2F)C1=O)C1=COCCO1	1µM*	-15.4%	5.7%	-29.4%
CC(C)CCn1nnnc1CN1CCN(C(c2ccccc2)c2ccccc2)CC1	12.6µM*	-12.5%	7.7%	-10.1%
Fc1ccccc1-c1ccc(/C=N/Nc2nc3ccccc3[nH]2)o1	u	-46.5%	17.0%	12.0%
Cc1ccc(C(CC(=O)Nc2cc(C)cc(C)c2)N2Cc3ccccc3C2=O)cc1 (stereo not given)	u	i	0.6%	-15.8%
CCn1c(SCC(=O)c2cc(C)n(C)c2C)nnc1-c1ccccc1	-26.7%	-8.5%	-5.7%	-14.0%
CC(C)(C)N(Cc1ccccc1)C(=O)c1cc2ccccc2o1	2.24µM*	i	5.0%	-0.7%
CCN(CC)c1nc2ccccc2n(Cc2cccc(OC)c2)c1=O	3.55µM*	-16.2%	18.2%	6.5%
CCN(CC)CCNC(=S)Nc1ccc2nc(N3CCN(CC)CC3)cc(C)c2c1	2.51µM*	-7.3%	5.6%	u
O=C(N/N=C/c1cccc(Oc2ccccc2)c1)c1cccc(O)c1	u	-25.2%	14.0%	u
NCCSc1c(-c2ccc(F)cc2)[nH]c2ccccc12	10µM*	-17.5%	-6.1%	-21.3%
CC(=O)N1c2ccc(S(=O)(=O)NCc3ccc(Cl)cc3)cc2CC1C (stereo not given)	-22.3%	-19.5%	x	-4.1%
Cc1ccc(S(=O)(=O)N(C)c2ccc(OCC(=O)NCC3(N(C)C)CCCCC3)cc2)cc1	11.2µM*	i	0.1%	-0.3%
O=C(CN1CCCCC1)N1c2ccccc2Oc2ccccc21	u	i	7.7%	-7.4%
CCC(C)Sc1cccc(-c2nc3cc(C)ccn3c2NC2CCCCC2)c1 (stereo not given)	5.01µM*	-83.9%	1.7%	u
CC1=C(C(=O)NCCc2ccc(Cl)cc2)C2(CCCCC2)OC1=O	-26.9%	i	x	-7.7%
Cc1ccc(C(=O)NCC(c2ccco2)S(=O)(=O)c2ccc(Cl)cc2)cc1C (stereo not given)	-25.8%	-32.6%	x	-0.2%
Cc1noc(C)c1COC(=O)c1cccc(S(=O)(=O)N2c3ccccc3CC2C)c1 (stereo not given)	14.1µM*	i	2.7%	2.8%
C=CCN(c1ccccc1)S(=O)(=O)c1ccc2c(c1)NC(=O)C(C)S2 (stereo not given)	7.08µM*	-11.8%	1.0%	0.2%
COc1ccc(N2CCN(C(=O)CN3C(=O)CSc4c3c(C)nn4-c3ccccc3)CC2)cc1	11.4%	i	x	3.0%
Cc1ccc(S(=O)(=O)N(C)c2ccc(OCc3cccc(C)c3)cc2)cc1	2.82µM*	-12.3%	-8.1%	10.0%
COC(=O)c1[nH]c2ccc(Br)cc2c1NC(=O)CN1CCCc2ccccc21	10µM*	-4.1%[57.5 µM]	-11.5%	-22.4%
SMILES	GLP-1R inv ag	PTHR1 agonist	GLP-1R agonist	HEK293 tox
CCN(C(=O)c1cnc(N2CCOCC2)c2ccccc12)c1cc(C)ccc1C	-29.6%	i	x	-6.5%
CCCCN(CC)CCNC(=O)c1c(C)oc2ncnc(N3CCOCC3)c12	-1.1%	i	x	0.4%
CCCOc1ccc(-c2nc(N3CCN(CC)CC3)c3ccccc3n2)cc1	7.94µM*	-17.7%	13.0%	-27.7%
Cc1ccc(CN(C)C(=O)c2ccccc2Sc2ccccc2C#N)cc1	10µM*	-22.9%	6.3%	2.0%
CCc1nc2ccccc2n1CCCCOc1ccc(Cl)cc1	u	i	x	24.1%
CC(C)c1cc2c(cc1S(=O)(=O)O)[C@@]1(C)CCC[C@@](C)(C(=O)O)[C@@H]1CC2	x	x	-4.7%	x
CCc1ccc2[nH]c(=O)c(CN(Cc3ccccc3)C(=O)Nc3ccccc3OC)cc2c1	3.55µM*	i	11.2%	u
COc1ccc(-c2csc(N(CCCN(C)C)C(=O)c3ccccc3Cl)n2)cc1	u	i	-4.8%	u
O=C(c1ccccc1)N(C(=O)c1ccccc1)N1CCCC1	10µM*	-0.5%	9.7%	-4.6%
c1ccc(-n2cc(CN3CCCC(CN4CCCC4)C3)c(-c3ccc4c(c3)OCO4)n2)cc1 (stereo not given)	10µM*	8.4%	16.1%	u
COc1cccc(/C=C2\SC(=S)N(CCCC(=O)N(CCO)c3ccccc3)C2=O)c1	4.47µM*	i	2.7%	-13.8%
Cc1cc(NC(=O)CN(C)S(=O)(=O)c2ccc3c(c2)CCC(=O)N3)ccc1Br	8.3%	-61.1%	x	0.0%
CC(C)(C)c1cc(C(=O)NNC(=O)Nc2cccc(Cl)c2)n(Cc2ccccc2)n1	5.01µM*	-31.5%	1.1%	-20.3%
O=Cc1ccc(Oc2cc(-c3ccccc3)nc(-c3ccccc3)n2)cc1	-5.2%	i	-2.5%	-5.9%
CCCCOC(=O)c1c(N)n(-c2ccc(OC)cc2OC)c2nc3ccccc3nc12	-0.1%	i	6.6%	-11.4%
N#Cc1ccc(OCC(O)CN2CCN(C(c3ccccc3)c3ccccc3)CC2)cc1 (stereo not given)	7.08µM*	i	13.0%	-19.4%
COc1cc(Br)cc(/C=N/NC(=O)Cc2ccc(C(F)(F)F)cc2[N+](=O)[O-])c1O	u	-0.3%	2.0%	0.501µM*
Cc1ccc(C)c(N2C(=O)N(Cc3cccc(C(F)(F)F)c3)c3ccccc3S2(=O)=O)c1	u	-38.1%	-0.4%	-6.4%
COc1ccc2cc1Oc1ccc(cc1)CC1c3c(cc(OC)c4c3Oc3cc5c(cc3O4)CCNC5C2)CCN1C (stereo not given)	5.62µM*	i	-5.7%	11.2µM*
CCC1CN(C(=O)N2CCC(C(=O)N3CCN(c4ccccc4F)CC3)CC2)c2ccccc2O1 (stereo not given)	u	i	x	-1.5%
CCn1c(CN2CCCCC2)nc2cc(NC(=O)COc3cc(C)ccc3C(C)C)ccc21	u	-0.5%	x	4.6%
C[C@H]1CN([C@@H](C)CO)C(=O)c2cccc(NC(=O)Nc3ccc(C(F)(F)F)cc3)c2O[C@H]1CN(C)C	10µM*	20.0%	-4.2%	18.5%
O=C(C1=C[C@@H](c2ccc(C(F)(F)F)cc2)C[C@@H](OCc2ccc(CO)cc2)O1)N1CCN(Cc2ccc3c(c2)OCO3)CC1	-15.5%	-28.9%	-2.4%	-1.9%
CC(C)COc1ccc(CSCCNC(=S)Nc2ccccc2)cc1	3.16µM*	-57.3%	1.8%	4.47µM*
CCN(CC)S(=O)(=O)c1ccc(N/N=C(\C)c2ccc(OC)cc2O)nc1	2.51µM*	-9.5%	-0.3%	u
O=C(Nc1ccccn1)c1cc2ccccc2o1	0.0%	-19.5%[57.5 µM]	-2.8%	-0.9%
CCOc1ccc(S(=O)(=O)Nc2cccc(OC)c2)c2cccnc12	13.9%	-33.4%	2.2%	-10.7%
